Outcome data for 40 compounds are collected here from PubChem BioAssay (EPA / NIEHS).

Structures are written as SMILES. The source made the active and inactive calls. How the source made its calls: active means hit-call score of the fitted dose curve at least 0.9, where 1 is the maximum; inactive means score below 0.9.

In this assay the target is Transcription factor E2F1 (Homo sapiens) (UniProt Q01094). Nature of the assay: ATG_E2F_CIS: Attagene CIS-FACTORIAL HepG2 Assay for human E2F Transcription Factor 1 (AID 2282935). The following applies: HepG2 Attagene cis-reporter, E2F reporter RNA transcripts; actives raise or lower the signal. The procedure: ATG_CIS is a cell-based, multiplexed-readout assay that uses HepG2, a human liver cell line, with measurements taken at 24 hours after chemical dosing in a 24-well plate.ATG_E2F_CIS is one of 52 assay component(s) measured or calculated from the ATG_CIS assay. It is designed to make measurements of mRNA induction, a form of inducible reporter, as detected with fluorescence intensity signals by Reverse transcription polymerase chain reaction (RT-PCR) and Capillary electrophoresis technology.Data from the assay component ATG_E2F_CIS was analyzed into 1 assay endpoint. This assay endpoint, ATG_E2F_CIS, was analyzed with bidirectional fitting relative to DMSO as the negative control and baseline of activity. Using a type of inducible reporter, measures of mRNA for gain or loss-of-signal activity can be used to understand the reporter gene at the transcription factor-level as they relate to the gene E2F1. Furthermore, this assay endpoint can be referred to as a primary readout, because this assay has produced multiple assay endpoints where this one serves a reporter gene function. To generalize the intended target to other relatable targets, this assay endpoint is annotated to the dna binding intended target family, where the subfamily is E2F transcription factor.
Sequence of Transcription factor E2F1 (Homo sapiens) (Q01094 whole entry, looked up): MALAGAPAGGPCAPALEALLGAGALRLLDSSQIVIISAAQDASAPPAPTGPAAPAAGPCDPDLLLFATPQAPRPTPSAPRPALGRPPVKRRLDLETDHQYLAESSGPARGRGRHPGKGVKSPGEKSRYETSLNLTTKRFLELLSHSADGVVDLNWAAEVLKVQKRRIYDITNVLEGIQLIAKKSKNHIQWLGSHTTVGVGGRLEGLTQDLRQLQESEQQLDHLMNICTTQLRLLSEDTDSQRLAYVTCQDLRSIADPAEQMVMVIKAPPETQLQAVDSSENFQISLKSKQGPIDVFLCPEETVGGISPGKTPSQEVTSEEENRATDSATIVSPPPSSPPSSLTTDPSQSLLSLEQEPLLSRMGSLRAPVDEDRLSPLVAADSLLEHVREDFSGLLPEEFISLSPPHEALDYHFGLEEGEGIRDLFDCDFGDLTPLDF
Human liver HepG2 cells are transiently transfected with multiple reporter transcription units (MRTUs) in 6-well plates using FuGene 6 reagent (Roche; 3 ml FuGene/1 mg DNA). The MRTU constructs are regulated by a cis-regulating element (promoter). […] A major difference between the CIS and TRANS system is that in CIS activities of endogenous TFs are measured, whereas the TRANS assay evaluates changes in activities of exogenous, chimeric NR-Gal4 proteins. […] At the end of 24 hour incubation, total RNA was isolated using TriZol reagent (Invitrogen). The isolated RNA is then reverse-transcribed using oligo(dT) primer and Mo-MLV reverse transcriptase (Invitrogen) with DNAse I (Ambion) treatment for 30 min. The one-tenth of the produced cDNA was amplified by PCR using Taq DNA polymerase (Invitrogen) and two reporter sequence-specific primers. The PCR products were fluorescently labeled by primer extension with 6-arboxyfluorescein (6-FAM) 5'-labeled reporter sequence-specific primer (2 min at 95 C, 20 s at 68 C and 10 min at 72 C) and these products were digested with 5U of HpaI (New England Biolabs) for 2h at 37 C. The fragments were purified using Qiaquick PCR columns (Qiagen), analyzed on an ABI 3130xL genetic analyzer (Applied Biosystems) with peak positions identified by using a set of X-rhodamine (ROX)-labeled MapMarker1000 molecular weight standards (BioVentures). The raw capillary electrophoresis data was processed using Attagraph software (Attagene).
As for `CC(=O)c1ccc(-c2ccccc2)cc1`, the compound was called inactive. As for `FC(F)(F)c1ccc(Cl)cc1`, the call was inactive. The value for `CCCCCCCc1ccc(O)cc1` was “inactive”; that for `O=C(O)C(F)(F)C(F)(F)C(=O)O` was “inactive”. With `O=C(O)CF` the entry was “inactive”; with `N#Cc1c(-c2ccc(Cl)cc2)[nH]c(C(F)(F)F)c1Br`, “inactive”. As to `CCCCOCC1CO1` (stereo not given), the result was inactive. With `CNC(=O)Oc1ccc(N(C)C)c(C)c1` the entry was “inactive”; with `Oc1ccc(I)cc1`, “inactive”. The value for `OCC1CO1` (stereo not given) was “inactive”; that for `CC1=C(C(=O)Nc2ccccc2)S(=O)(=O)CCO1` was “inactive”. The value for `COP(=O)(CCC(=O)NCO)OC` was “inactive”; that for `Cc1c([N+](=O)[O-])cc2c(c1[N+](=O)[O-])C(C)(C)CC2(C)C` was “inactive”; that for `O=P(Oc1ccccc1)(Oc1ccccc1)Oc1ccccc1` was “inactive”.

For `CCOS(=O)(=O)OCC`, the result was inactive. With `Cc1ccc2c(c1N)C(=O)c1ccccc1C2=O` the entry was “inactive”; with `CCCCc1ccc(O)cc1`, “inactive”. Regarding `c1ccc(OP(Oc2ccccc2)Oc2ccccc2)cc1`, the compound was classed as inactive.

Take `CCOP(=S)(Oc1ccc([N+](=O)[O-])cc1)c1ccccc1` (stereo not given): the compound was classed as inactive. Regarding `NC(=O)C(F)(F)C(F)(F)F`, the result was inactive. In the case of `Nc1ccc([N+](=O)[O-])cc1Cl`, the compound was called inactive. The value for `C=C(C)C(=O)OCC1CO1` (stereo not given) was “inactive”; that for `COP(=O)(O)OC` was “inactive”; that for `COP(N)(=S)OC` was “inactive”.

For the compound `Oc1ccccc1Br`, the outcome was inactive. The value for `CCOP(=S)(OCC)SCSCC` was “inactive”; that for `O=[N+]([O-])c1ccc(Cl)c(Cl)c1` was “inactive”; that for `c1nc[nH]n1` was “inactive”. The value for `CCCCc1ccccc1` was “inactive”; that for `CC(Cl)(Cl)C(=O)O` was “inactive”; that for `OCC(F)(F)OC(F)(F)C(F)(F)OC(F)(F)C(F)(F)OC(F)(F)F` was “inactive”. With `CC(C)(C)c1ccccc1OP(=O)(Oc1ccccc1)Oc1ccccc1` the entry was “inactive”; with `CN(C)C(=O)Cl`, “inactive”. For `O=P1(N(CCCl)CCCl)NCCCO1` (stereo not given), the outcome was inactive.

`Nc1ccc2ccccc2c1`: the compound was called inactive.

Take `O=S(=O)(F)C(F)(F)C(F)(F)C(F)(F)C(F)(F)C(F)(F)C(F)(F)C(F)(F)C(F)(F)F`: the compound was classed as inactive. With `O=C(O)C=CC(F)(C(F)(F)F)C(F)(F)F` the entry was “inactive”; with `Cc1cc(C)c(C(=O)P(=O)(c2ccccc2)c2ccccc2)c(C)c1`, “inactive”. With `Cc1ccc(O)cc1C` the entry was “inactive”. With `c1ccc2c(c1)sc1ccccc12` the entry was “inactive”.
